Measurements published in the supplement of paper PMC6897291.

Test system: RIVA
Assay: growth inhibition by drug alone (1 - RLU/untreated control) (fraction); higher = stronger inhibition
Conditions: 177Lu-lilotomab satetraxetan 0 ug/ml
Protocol: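 RIVA (RI-1) ABC-DLBCL cells were pretreated or not for 18 h with 0.5 ug/ml 177Lu-lilotomab satetraxetan (600 MBq/mg), washed and seeded (3000 cells/well) on 384-well plates pre-printed with the Selleck Cambridge Cancer Compound library. Viability was read by RealTime-Glo luminescence on days 3-6 after seeding. Effect = 1 - RLU/mean RLU of the 48 untreated no-drug control wells per plate; Bliss score = (M-E)/(1-Fa).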

| Structure (SMILES) | growth inhibition by drug alone (10 nM, time (day): 3) | growth inhibition by drug alone (10 nM, time (day): 4) | growth inhibition by drug alone (10 nM, time (day): 5) | growth inhibition by drug alone (10 nM, time (day): 6) | growth inhibition by drug alone (100 nM, time (day): 3) | growth inhibition by drug alone (100 nM, time (day): 4) | growth inhibition by drug alone (100 nM, time (day): 5) | growth inhibition by drug alone (100 nM, time (day): 6) |
| --- | --- | --- | --- | --- | --- | --- | --- | --- |
| CC(C)OC(=O)C1=CN(C(=O)c2ccc(F)c(F)c2)CC(C)(C)c2c1[nH]c1ccccc21 | 0.0268 | 0.00242 | 0.00693 | -0.0298 | -0.161 | -0.106 | -0.145 | -0.234 |
| Nc1nccc(Oc2ccc(NC(=O)c3c[nH]cc(-c4ccc(F)cc4)c3=O)cc2F)c1Cl | -0.189 | -0.254 | -0.278 | -0.424 | -0.523 | -0.459 | -0.483 | -0.598 |
| CC#C[C@]1(O)CC[C@H]2[C@@H]3CCC4=CC(=O)CCC4=C3[C@@H](c3ccc(N(C)C)cc3)C[C@@]21C [Mifepristone (Mifeprex)] | -0.296 | -0.283 | -0.273 | -0.268 | -0.146 | -0.253 | -0.254 | -0.235 |
| C#Cc1cccc(Nc2ncnc3cc(OC)c(OCCCCCCC(=O)NO)cc23)c1 | -0.19 | -0.225 | -0.209 | -0.242 | 0.881 | 0.779 | 0.749 | 0.672 |
| CC(C)C[C@H](NC(=O)CNC(=O)c1cc(Cl)ccc1Cl)B(O)O | -0.217 | -0.196 | -0.201 | -0.298 | 0.177 | 0.166 | 0.0904 | -0.0331 |
